# Laboratory results taken from PMC9838217, “Structure of SALL4 zinc finger domain reveals link between AT-rich DNA binding and Okihiro syndrome”.
# Residue numbers refer to the chain shown, from its start.
# Assays:
# Assay in all cases: HT-SELEX; high values mean tight binding
# Conditions in all cases: protein: recombinant; vector His6-GST; dsDNA, one strand shown
# [1] = molecular target: T1, SALL4 ZFC4 WT (HT-SELEX) (Mus musculus, UniProt Q8BX22 870-940)
# T1 sequence: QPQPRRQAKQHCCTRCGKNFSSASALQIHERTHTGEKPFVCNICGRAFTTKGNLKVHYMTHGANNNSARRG
# Outline: (§1)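 For each canonical k-mer, binding signal is the read fraction as fold change versus the initial random library. Data came from up to 6 triplicate cycles in which purified recombinant mouse SALL4 zinc finger cluster 4 (residues 870–940, 1 µg) was incubated 10 min at room temperature with library DNA (1.5 µg first cycle, 200 ng later) in 100 µl of 10 mM Tris–HCl pH 7.5, 50 mM NaCl, poly(dI-dC), DTT, followed by Ni2+ bead capture, PCR amplification, MiSeq sequencing and a 6-mer scan.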
# [2] = molecular target: T2, SALL4 ZFC4 R900W (HT-SELEX) (Mus musculus, UniProt Q8BX22 870-940, R900W)
# T2 sequence: T1 sequence with R31W
# Outline: as §1
# [3] = molecular target: T3, SALL4 ZFC4 G921D (HT-SELEX) (Mus musculus, UniProt Q8BX22 870-940, G921D)
# T3 sequence: T1 sequence with G52D
# Outline: as §1
Sequence,binding signal [1] [fold-change vs cycle 0],binding signal [2] [fold-change vs cycle 0],binding signal [3] [fold-change vs cycle 0]
AGTACC,0.813 ± 0.0272,0.947 ± 0.0311,0.981 ± 0.037
GTCAGA,0.728 ± 0.0316,0.836 ± 0.0595,0.887 ± 0.0403
TGAAAA,2.04 ± 0.151,1.73 ± 0.0528,1.57 ± 0.0962
AAAGCG,0.393 ± 0.0227,0.489 ± 0.0338,0.601 ± 0.0731
CTGCAG,0.318 ± 0.0345,0.373 ± 0.0324,0.467 ± 0.0711
AAGTAT,2.21 ± 0.135,2.14 ± 0.158,1.87 ± 0.204
ACGTAA,1.19 ± 0.0733,1.3 ± 0.0477,1.21 ± 0.0842
ATTGAA,2.11 ± 0.107,2.06 ± 0.169,1.86 ± 0.169
AAGAGG,0.855 ± 0.0331,1.01 ± 0.0625,0.999 ± 0.0313
GGTCTA,0.681 ± 0.0386,0.794 ± 0.0243,0.8869 ± 0.005
ATCTAG,1.35 ± 0.0842,1.48 ± 0.0373,1.41 ± 0.108
GAAGCC,0.311 ± 0.0191,0.3714 ± 0.00344,0.514 ± 0.0635
CAAAGA,1.18 ± 0.0383,1.34 ± 0.0673,1.28 ± 0.0399
AGTCTC,0.837 ± 0.0339,0.9527 ± 0.00762,1 ± 0.0392
AACTTA,2.13 ± 0.126,2.11 ± 0.126,1.89 ± 0.231
